A selection: hits, their analogues and other compounds. The true share with any hit is near 3.4%.
PKM2 activator = increases activity of human pyruvate kinase M2 | P14618 | purified PKM2, Kinase-Glo ATP luminescence, activation; response scale: 0% is enzyme alone, no compound | Potency, µM (titrated, usually from 57.5 µM), actives largely listed as activators | 260,000 tested, 0.34% active | AID 1631; also: nearly all actives have a fitted effect of over 55% in size
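hPK-M2, >95% pure; 0.1 mM ADP / 0.5 mM PEP final; imidazole pH7.2 buffer w/ 7 mM MgCl2, 50 mM KCl; 1 h RT; Kinase-Glo lum. Intermediate enzyme activity for dual inhibitor/activator qHTS.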
KAT2A inh = blocks human GCN5L2 histone acetyltransferase. GCN5L2 HAT assay, ThioGlo1 CoA-SH fluorescence. 390,000 tested, 0.21% active. AID 504327. Potency, µM (titrated, usually from 58.9 µM), most hits filed as inhibitors. Q92830
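GCN5L2 (20 nM) in 50mM HEPES pH 7.5, 0.1mM EDTA, 0.01% Tween-20 preincubated 15 min with compounds at room temperature. Reaction started with H3(1-25) 75uM, acetyl-CoA 70uM, ThioGlo1 50uM; CoA-thiol fluorescence (Ex340/Em540) read at 0 and 20 min.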
PLK1 PBD block = PLK1 (human) polo-box domain binding inhibition; P53350; Plk1 PBD binding of FITC phosphopeptide, fluorescence polarization; Potency, µM, usual class: inhibitors; 360,000 tested, 2.8% active; AID 720504; also: series mostly up to about 57 µM; nearly all actives have a fitted effect of over 65% in size
Mito fusion act = inhibitors of mitochondrial division or activators of mitochondrial fusion; S. cerevisiae fusion-defective mutant growth rescue, CellTiterGlo 48 h; Potency, µM (titrated, usually from 46.1 µM), most hits filed as activators; 320,000 tested, 0.23% active; also: nearly all actives have a fitted effect of over 45% in size
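Temperature-sensitive fusion-defective S. cerevisiae (e.g. fzo1-1, mgm1-5) were grown with compound in YPEG medium (3% ethanol, 3% glycerol) for 48 hours at 37C. Growth rescue was measured as viability by CellTiterGlo luminescence after 10 minutes at ambient.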
GLS inh = blocks human kidney-isoform glutaminase activity; O94925; GLS enzymatic activity, qHTS titration; Potency, µM (highest dose often 45.5 µM), usual class: inhibitors; 410,000 tested, 0.21% active
Target sequence (O94925 whole entry, looked up, canonical isoform): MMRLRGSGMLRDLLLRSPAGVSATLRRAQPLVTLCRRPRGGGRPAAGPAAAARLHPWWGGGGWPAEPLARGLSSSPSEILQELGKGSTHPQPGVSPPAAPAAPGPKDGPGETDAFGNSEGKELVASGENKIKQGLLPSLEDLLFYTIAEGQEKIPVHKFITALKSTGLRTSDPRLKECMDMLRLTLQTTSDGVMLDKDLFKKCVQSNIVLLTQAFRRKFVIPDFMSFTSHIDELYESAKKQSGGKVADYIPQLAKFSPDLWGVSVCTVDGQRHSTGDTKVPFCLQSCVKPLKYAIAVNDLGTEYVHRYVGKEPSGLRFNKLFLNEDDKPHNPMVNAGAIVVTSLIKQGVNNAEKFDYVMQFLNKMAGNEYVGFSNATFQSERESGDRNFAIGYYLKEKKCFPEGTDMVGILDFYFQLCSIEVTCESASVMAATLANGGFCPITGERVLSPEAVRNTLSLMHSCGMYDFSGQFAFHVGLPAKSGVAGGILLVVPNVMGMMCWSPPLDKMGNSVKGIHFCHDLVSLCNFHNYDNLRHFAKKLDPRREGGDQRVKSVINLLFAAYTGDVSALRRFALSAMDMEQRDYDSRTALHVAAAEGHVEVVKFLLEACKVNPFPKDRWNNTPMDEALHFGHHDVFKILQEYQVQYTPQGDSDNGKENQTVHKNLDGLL
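Glutamate formation by hKGA was monitored fluorometrically using coupled glutamate oxidase, HRP and Amplex Red. Substrate was added as 1 mM L-glutamine solution; incubation was 30 min at RT after an initial read.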
VDR inhibitor = vitamin D3 receptor (human) inhibition; P11473; VDR-SRC2-3 peptide fluorescence polarization, 2 h; Potency, µM, usual class: inhibitors; 400,000 tested, 0.93% active; AID 504847
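Signal is fluorescence polarization, reporting how far test compounds block the interaction of VDR with the SRC2-3 coregulator peptide after a 2 h room-temperature incubation.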
Of the large screens only hits and unclear results are named; the others gave an inactive call; ! = repeats disagree. Calls follow the shape of the dose curve; as a rule, active = well fitted curve in the direction sought with a large enough effect; inconclusive = small, poorly fitted or top-dose-only effect, or another doubt; inactive = no such curve, though single readings can be large; an effect the other way counts as inactive or inconclusive.

COc1ccccc1N1CCN(C(=O)CSc2nc(C)c(Cc3ccccc3)c(=O)[nH]2)CC1	PKM2 activator 13µM
N#CC1=C(S)N(c2ccc(F)cc2)C(c2ccco2)NC1=O (stereo not given)	PLK1 PBD block inconclusive, VDR inhibitor inconclusive
OCc1cc2c(cn1)[nH]c1ccccc12	KAT2A inh inconclusive (no result: PKM2 activator, PLK1 PBD block, Mito fusion act, GLS inh)
Cc1n[nH]c(=S)n(NC(=O)/C=C/C(=O)Nn2c(=S)[nH]nc(C)c2=O)c1=O	PKM2 activator inconclusive, GLS inh 11.2µM
COc1ccc(-n2c(=O)c(-c3cccs3)nc3cnc(N4CCNCC4)nc32)cc1	KAT2A inh inconclusive (no result: PKM2 activator, PLK1 PBD block, Mito fusion act, GLS inh)
C=CCNC(=O)CCCOc1ccc(C)cc1	PLK1 PBD block inconclusive
COc1cccc(NC(=O)CN(C)C(=O)c2ccc3c(c2)C(=O)N(CCC(C)C)C3=O)c1	none (no result: PKM2 activator)
CCCNC(=O)N(C)C[C@H]1Oc2ncc(C#CCc3ccccc3)cc2C(=O)N([C@H](C)CO)C[C@H]1C	PLK1 PBD block 26.7µM (no result: PKM2 activator, KAT2A inh, Mito fusion act, VDR inhibitor)
Cc1ccc(NC(=S)NNc2ccc([N+](=O)[O-])cc2S(=O)(=O)Nc2ccccc2C(=O)O)cc1C	KAT2A inh inconclusive, PLK1 PBD block 26.7µM, GLS inh inconclusive, VDR inhibitor 39.8µM
COC(=O)c1sccc1NC(=O)c1cccc(OC)c1	PLK1 PBD block 18.9µM, VDR inhibitor inconclusive
CCOc1cccc2c1OC1(C)CC2NC(=O)N1c1ccc(OC)cc1 (stereo not given)	PLK1 PBD block 13.4µM
CC(C)NC(=O)N(C)C[C@H]1Oc2c(NC(=O)Cc3ccccc3)cccc2C(=O)N([C@H](C)CO)C[C@@H]1C	PLK1 PBD block 26.7µM, VDR inhibitor inconclusive (no result: PKM2 activator, Mito fusion act)
COc1cc(C=NNC(=O)c2ccccc2-n2cccc2)ccc1O	GLS inh 13µM (no result: PKM2 activator, Mito fusion act)
Clc1cccc(-c2nn3c(COc4ccccc4)nnc3s2)c1	none (no result: PLK1 PBD block, GLS inh, VDR inhibitor)
CCCC(C)NC(=O)COC(=O)c1cccc(NS(C)(=O)=O)c1 (stereo not given)	PLK1 PBD block 30µM
Cc1n[nH]c(=S)n(NC(=O)CC(=O)Nn2c(=S)[nH]nc(C)c2=O)c1=O	GLS inh inconclusive
Cc1sc2ncnc(-n3nnc4ccccc43)c2c1C	none
Cc1ccc(NC(=S)NNc2ccc(C(=O)O)cc2[N+](=O)[O-])cc1C	PLK1 PBD block inconclusive, GLS inh inconclusive (no result: PKM2 activator, KAT2A inh, Mito fusion act)
Cc1cc(O)c(C(=O)/C=C/c2ccc(Cl)cc2)c(=O)o1	KAT2A inh inconclusive, VDR inhibitor inconclusive (no result: PKM2 activator)
O=C(Nc1ccccn1)c1cccs1	PLK1 PBD block 3.4µM, GLS inh inconclusive (no result: KAT2A inh)
CCOc1ccc2c(c1)nc(SCC(=O)c1ccc(Br)s1)n2C	PLK1 PBD block 30µM, VDR inhibitor 89µM
COc1ccccc1-c1cn(CC[C@H]2CC[C@@H](NS(=O)(=O)c3ccccc3C)[C@@H](CO)O2)nn1	none (no result: PKM2 activator, KAT2A inh, Mito fusion act, GLS inh, VDR inhibitor)
COCCCn1c(-c2ccco2)nc2ccccc2c1=O	none
C=CCOc1ccc(CNc2ccc3[nH]c(=O)[nH]c3c2)cc1OCC	GLS inh inconclusive
CC(=O)c1ccc(Nc2nc(CN)cs2)cc1	none (no result: PKM2 activator, KAT2A inh, Mito fusion act, VDR inhibitor)
Cc1nc2c(nnn2Cc2ccccc2)c(=O)[nH]1	PLK1 PBD block 4.7µM, GLS inh inconclusive, VDR inhibitor inconclusive
CCCn1cc(S(=O)(=O)CC(=O)N2CCc3ccccc32)c2ccccc21	PLK1 PBD block 30µM, VDR inhibitor inconclusive
Cc1ccc(F)cc1NC(=O)COC(=O)C1CCN(c2ccc(C(F)(F)F)cn2)CC1	none (no result: PKM2 activator)
CNC1(c2nnnn2-c2ccccc2C)CCOC(C)(C)C1 (stereo not given)	PLK1 PBD block 15µM, GLS inh inconclusive, VDR inhibitor 22.4µM
[N-]=C=C1C(=O)NC(=O)C([n+]2ccc(-c3ccncc3)cc2)C1c1ccccc1C(F)(F)F (stereo not given)	PLK1 PBD block inconclusive, VDR inhibitor 28µM
COC(=O)c1ccc(N2NC(=O)/C(=C/c3ccc(-c4ccc(Cl)c(C(=O)O)c4)o3)C2=O)cc1	PLK1 PBD block 16.8µM, GLS inh inconclusive, VDR inhibitor 79.4µM
COc1ccc(C(C)(NC(C)=O)c2nc(-c3cc(F)cc(F)c3)cs2)cc1 (stereo not given)	none (no result: PKM2 activator, KAT2A inh, Mito fusion act, VDR inhibitor)
CCCCCCCCCCOCC(O)CN (stereo not given)	none (no result: PKM2 activator, PLK1 PBD block, Mito fusion act)
O=C(NN1C(=O)/C(=C/C=C/c2ccco2)SC1=S)c1ccccc1O	PKM2 activator inconclusive, KAT2A inh inconclusive, PLK1 PBD block 6.7µM
CCCNC(=O)c1cc(C2CCCCN2S(=O)(=O)c2ccccc2)on1 (stereo not given)	none (no result: PKM2 activator, KAT2A inh, Mito fusion act, VDR inhibitor)
CSCC[C@H](NC(=O)[C@@H]1CCCN1C(=O)CNC(=O)[C@H](CCCCN)NC(=O)[C@H](Cc1cnc[nH]1)NC(=O)[C@H](CO)NC(=O)[C@H](CC(C)C)NC(=O)[C@H](CCCNC(=N)N)NC(=O)[C@@H]1CCCN1C(=O)[C@H](CCCNC(=N)N)NC(=O)[C@H](CCC(N)=O)NC(=O)[C@H](CCCNC(=N)N)NC(=O)[C@H](CCCNC(=N)N)NC(=O)[C@H](Cc1ccccc1)NC(=O)[C@@H](N)CCCCN)C(=O)N1CCC[C@H]1C(=O)N[C@@H](Cc1ccccc1)C(=O)O	none (no result: PKM2 activator, PLK1 PBD block, Mito fusion act, GLS inh)
O=C1/C(=C/c2ccc([N+](=O)[O-])cc2)CCc2ccccc21	none (no result: PLK1 PBD block, GLS inh, VDR inhibitor)
COc1cccc(C2=NC(C)(C)NC(c3ccccc3O)C2)c1 (stereo not given)	VDR inhibitor inconclusive
Fc1ccc(Nc2ncnc3ccc(-c4ccoc4)cc23)cc1	KAT2A inh inconclusive, VDR inhibitor 40µM (no result: PKM2 activator, PLK1 PBD block, Mito fusion act, GLS inh)
CC(=O)Nc1ccc(SCC(=O)Nc2oc(C)c3c(C)n[nH]c(=O)c23)cc1	PLK1 PBD block 18.9µM (no result: PKM2 activator)
COc1cc(/C=C2\SC(=O)N(CC(=O)Nc3ccc(C)cc3)C2=O)cc(Cl)c1OCC(=O)O	KAT2A inh inconclusive, PLK1 PBD block 15µM, GLS inh 7.08µM, VDR inhibitor inconclusive
CC(C)N1C/C(=C/c2ccsc2)C(=O)/C(=C/c2ccsc2)C1	VDR inhibitor 16µM
Cc1ccc(-c2nnc(Nc3ccc(F)cc3)c3ccccc23)cc1S(=O)(=O)NC(C)C	none (no result: PKM2 activator, PLK1 PBD block, Mito fusion act)
COc1ccc(NC(=O)CSc2nc(O)cc(=O)[nH]2)c(OC)c1	PLK1 PBD block 24µM, VDR inhibitor inconclusive
COc1ccc(-c2nc(NC(=O)c3[nH]c(C)c(C(C)=O)c3C)sc2C)cc1	PKM2 activator 7.9µM
CC1CCN(c2ccc3c(c2)S(=O)(=O)c2cccc(C(=O)NCc4ccc(F)cc4)c2C3=O)CC1	PLK1 PBD block 84µM (no result: PKM2 activator)
O=C1CC(c2ccccc2)Cc2nc(N3CCc4ccccc4C3)ncc21 (stereo not given)	none
O=C(Nc1ccc(-c2ccc(N3CCCCC3)nn2)cc1)c1ccco1	none (no result: PKM2 activator)
O=C(c1cc2ccccc2oc1=O)N(Cc1cccs1)Cc1cccs1	PLK1 PBD block 15µM, VDR inhibitor inconclusive
Cc1ccc(S(=O)(=O)N2[C@@H](c3ccc(Cl)cc3)C(C(=O)O)=CC[C@H]2c2ccc(C(C)C)cc2)cc1	KAT2A inh inconclusive, PLK1 PBD block 19µM (no result: PKM2 activator)
C/C(=N\N=c1/scc(C)n1Cc1ccco1)c1cccc([N+](=O)[O-])c1	none
N#C/C(=C/c1ccc(O)c(O)c1)C(=O)OC/C=C/c1ccccc1	KAT2A inh 14µM (no result: PKM2 activator, PLK1 PBD block, Mito fusion act, GLS inh)

Bioassay records: PubChem BioAssay, National Center for Advancing Translational Sciences (NCATS)
